Inconclusive results are not listed. A call without a number means that no potency is given here. Calls of active or inactive are those of the source. The call rests on the fitted dose curve; in most records, active means well fitted inhibition curve with a large enough effect in the signal ratio in the repeat runs, with a control signal flat; inconclusive means weak or mixed curves, or effect the other way; inactive means flat fitted curve, though single readings scatter; the % refers to the signal ratio.

Drawing on PubChem BioAssay (Tox21), this text covers Potency and activity change, negative = inhibition for 40 compounds.
Potency means the concentration at half of the fitted maximal effect.

For the test, the target named is D(2) dopamine receptor (Homo sapiens) (UniProt P14416). Briefly: Dopamine D2 receptor (DRD2) small molecule antagonists, cell-based qHTS assay (AID 1963595). Conditions: HEK293-DRD2 cAMP HTRF antagonist mode; series mostly up to 92.4 µM. An excerpt: National Center for Advancing Translational Sciences [NCATS]
Sequence of D(2) dopamine receptor (Homo sapiens) (P14416 whole entry, looked up): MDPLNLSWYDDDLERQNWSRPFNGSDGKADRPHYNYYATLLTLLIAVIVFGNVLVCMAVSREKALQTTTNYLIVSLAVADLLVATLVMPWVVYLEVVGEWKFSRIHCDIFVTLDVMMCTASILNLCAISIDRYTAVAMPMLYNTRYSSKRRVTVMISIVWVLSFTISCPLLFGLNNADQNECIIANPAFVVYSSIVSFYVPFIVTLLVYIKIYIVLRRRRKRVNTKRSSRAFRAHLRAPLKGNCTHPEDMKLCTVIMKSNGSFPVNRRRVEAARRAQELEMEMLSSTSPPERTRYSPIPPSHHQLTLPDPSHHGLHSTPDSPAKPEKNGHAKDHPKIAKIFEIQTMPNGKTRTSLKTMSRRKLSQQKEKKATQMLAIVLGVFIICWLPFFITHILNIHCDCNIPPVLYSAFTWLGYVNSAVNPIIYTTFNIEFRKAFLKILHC
Division of Preclinical Innovation [DPI]
U.S. Environmental Protection Agency [EPA]
National Institutes of Environmental Health Sciences [NIEHS]
National Toxicology Program [NTP]
U.S. Food and Drug Administration [FDA]
DRD2 is the D2 subtype of the dopamine receptor, which is coupled to Gi subtype of G protein-coupled receptor. This G protein-coupled receptor inhibits adenylyl cyclase activity. The DRD2-HEK293 cell line stably expressing D2 dopamine receptor can be used for screening agonists and antagonists of interactions between D2 and its ligands. The Hek293-DRD2 cAMP assay is based on HTRF technology. It measures changes of cAMP accumulation in response to Gi coupled GPCR activation or inhibition.
Tox21 Assay Protocol Summary:
DRD2-Hek293 cells were dispensed at 600 cells/3uL/well in 1536-well white plates using a Multidrop Dispenser. After the assay plates were incubated at a 37 C/5% CO2 incubator for 24 h, 1 uL of Ro20-1724 at final concentration of 0.1 mM was transferred to the assay plate by a Flying Reagent Dispenser. Following Ro20-1724 addition, 23 nL of compound dissolved in DMSO, positive controls or DMSO only was added to the assay plates via Wako pintool station. The assay plates were incubated at room temperature for 10 min. Next, 1 uL of mixture of NKH477 (final concentration at 200 nM) and quinpirole (final concentration at 12 nM) was added into the plates. After the assay plates were incubated at room temperature for an additional 30 min, 2.5 ul/well of cAMP-d2 and 2.5 ul/well of anti-cAMP-cryptate were added respectively into the assay plates using a Flying Reagent Dispenser. The plates were incubated at room temperature for 1 h. The fluorescence intensity in the plates was measured at 340 nm excitation and 665 & 620 nm emission by an Envision plate reader.
Regarding `C[C@H]1[C@@H](c2ccccc2)NC(=O)N1C`, the Potency result was “inactive”. Take `O=C(CS)OCCOC(=O)CS`: the Potency result is “inactive”. For `Cc1ccccc1OCC(=O)O`, the Potency result was “inactive”. Same read-out and setting: next, `CN(C)CCCN1c2ccccc2CCc2ccccc21`: “inactive”. On the same count and under the same terms, next, `CCCCCCCCCO`: “inactive”. The same measure, in the same setting: the same measure for `Cc1ccc(Cl)cc1N`: “inactive”.

`N#CSCSc1nc2ccccc2s1`: the Potency is 54.5 µM (active).

Take `CC(O)CN` (stereo not given): the Potency entry is “inactive”. For the compound `CN1CCC(=C2c3ccccc3Sc3ccccc32)CC1`, the Potency is 0.75 µM (active). Take `O=S(=O)(O)c1ccc(Nc2nc(Nc3ccc(/C=C/c4ccc(Nc5nc(Nc6ccc(S(=O)(=O)O)cc6)nc(N(CCO)CCO)n5)cc4S(=O)(=O)O)c(S(=O)(=O)O)c3)nc(N(CCO)CCO)n2)cc1`: the Potency result was “inactive”. Take `CC=O`: the Potency result was “inactive”.

With `CCCCCCCC/C=C\CCCCCCCC(=O)OCCOC(=O)CCCCCCC/C=C\CCCCCCCC`, the Potency result is “inactive”. Consider `CC(C)(C)Cl`, for which the Potency entry was “inactive”. The same measure, in the same setting: next, `O=C(O)CO`: “inactive”; `O=C(O)COCCN1CCN(C(c2ccccc2)c2ccc(Cl)cc2)CC1` (stereo not given): “inactive”. For the compound `CC(=O)OCCC(C)CC(C)(C)C` (stereo not given), the Potency result was “inactive”. Same read-out and setting: the same measure for `Oc1ccccc1F`: “inactive”.

`COC(=O)[C@@H](N)Cc1ccc(O)c(O)c1`: the Potency result was “inactive”. As for `Nc1nc(-c2ccccc2)cs1`, the Potency result is “inactive”.

On to `CNCCCCOc1ccccc1Cc1ccccc1`, for which the Potency entry is “inactive”. For `CN(C)C(=O)NC1(c2ccccc2)CCN(CCC[C@]2(c3ccc(Cl)c(Cl)c3)CCCN(C(=O)c3ccccc3)C2)CC1`, the activity change, negative = inhibition was 3.81% [at 18.9 µM] (inactive). As for `O=C(O)c1c2ccccc2cc2ccccc12`, the Potency result is “inactive”. In the case of `CC(C)CC(C)(C)C`, the Potency entry was “inactive”.

As to `CCN1CCN(C(=O)N[C@@H](C(=O)N[C@@H]2C(=O)N3C(C(=O)O)=C(CSc4nnnn4C)CS[C@H]23)c2ccc(O)cc2)C(=O)C1=O`, the Potency result was “inactive”. Still for that read-out and setting: next, `O=c1cc(O)c(Cl)c[nH]1`: “inactive”; `CCC(=O)C1CC(C(C)C)CC=C1C` (stereo not given): “inactive”; `CCCOC(=O)CCCCC(=O)OCCC`: “inactive”.

Take `Cn1ccc2cc3c(cc21)CCN3C(=O)Nc1cccnc1`: the activity change, negative = inhibition is -0.697% [at 18.9 µM] (inactive). For the compound `NCc1cccc(C2CCN(C(=O)c3ccc(C#Cc4ccccc4F)o3)CC2)c1`, the Potency is 54.5 µM (active). On to `CCc1cc(C(C)(C)C)c(O)c(C(C)(C)C)c1`, for which the Potency entry is “inactive”. On the same count and under the same terms, next, `[Ca+2]`: “inactive”; `COc1cc(Cl)ccc1Oc1ccc(Cl)cc1Cl`: “inactive”; `C=CCN1C[C@H](C(=O)N(CCCN(C)C)C(=O)NCC)C[C@@H]2c3cccc4[nH]cc(c34)C[C@H]21`: “inactive”.

On to `C[C@@H](O)[C@H]1C(=O)N2C(C(=O)O)=C(S[C@@H]3CN[C@H](CNS(N)(=O)=O)C3)[C@H](C)[C@H]12`, for which the Potency result was “inactive”. As to `c1ccc2sc(SSc3nc4ccccc4s3)nc2c1`, the activity change, negative = inhibition is 5.58% [at 18.9 µM] (inactive). For `CC(=O)/C(C)=C/C1C(C)=CCCC1(C)C` (stereo not given), the Potency entry is “inactive”.

Turning to `CCOC(=O)c1ccc(N(C)C)cc1`, the Potency result is “inactive”. On the same count and under the same terms, next, `c1cc[c]([Bi]([c]2ccccc2)[c]2ccccc2)cc1`: 9.69 µM (active). In the case of `Cc1ccc(O)c(N)c1`, the Potency entry is “inactive”. As to `CCCCCCOC(=O)NC(=N)c1ccc(NCc2nc3cc(C(=O)N(CCC(=O)OCC)c4ccccn4)ccc3n2C)cc1`, the Potency result was “inactive”.
